# PMC6792352, “Limited Chemical Structural Diversity Found to Modulate Thyroid Hormone Receptor in the Tox21 Chemical Library” (Environmental Health Perspectives, 2019)
# Counter-ions that a name gives are not always drawn.
# Tested on: thyroid hormone receptor (endogenous TRα and TRβ)
# Parameters: species or system GH3-TRE-Luc (rat pituitary); GH3-TRE-Luc luciferase reporter, antagonist mode against 1 nM T3, loss of signal, qHTS
# Conditions: antagonist mode, 1 nM T3, no GH3 cytotoxicity hit, 24 h, read-out: Average AC50 (uM) GH3-TRE-Antag
row,SMILES,AC50 [µM]
1,"Oc1cc(Cl)c(Cl)cc1Cl [2,4,5-Trichlorophenol]",> 50
2,COc1ccc(N)cc1 [4-Methoxyaniline hydrochloride],81.8
3,"Oc1cc(Cl)c(Cl)cc1Cl [2,4,5-Trichlorophenol sodium salt]",77.4
4,COc1ccc(N)cc1 [4-Methoxyaniline],89.4
